The emibetuzumab library of Makowski et al. (2022)
The list shows a part of the results. The hit rate among all sequences tested is not known here.

B1: VH:VL chains; a variant is named by its letters at X, in order (parent)
chain 1: QVQLVQSGAEVKKPGASVKVSCKASGYTFTDYXMHWVRQAPGQGLEWMGXVNPNXXXTTYNQKFEGRVTMTTDTSTSTAYMELRSLRSDDTAVYYCARXNXLDXWGQGTTVTVSS
chain 2: DIQMTQSPSSLSASVGDRVTITCSVSSSVSSIYLHWYQQKPGKAPKLLIYSTSNLASGVPSRFSGSGSGTDFTLTISSLQPEDFATYYCQVYSGYPLTFGGGTKVEIK

Variants of: B1
Assay: yeast display scFab, FACS + sequencing
Details: with MET
Summary of the method: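 Two magnetic rounds on Protein A beads coated with HGFR-Fc, followed by FACS, were used to enrich a yeast surface scFab library mutated in the heavy-chain CDRs. FACS gated the top 50% antigen-positive cells after 3 h labelling at room temperature with 1 nM HGFR-Fc and anti-Myc in PBSB plus 1% milk. Binding to the antigen was scored positive when a sequence occurred in both antigen-positive samples from deep sequencing and negative when it occurred only in the input.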

Variant	antigen binding call
VRERGDLV	no binding
DTERGSLV	no binding
YRERGAAV	binds
VRERGVGV	no binding
VRERGSAV	binds
FRERGSAV	binds
YRERGSAV	binds
VTGEADAS	no binding
DATGGDVA	no binding
DAGGAAAV	no binding
VEEEGDGA	no binding
YRGKGAWY	binds
FKGKGAWY	binds
VKEKGAWY	no binding
YRGKDAWY	binds
YKGKGAWY	binds
AKGGAAVY	no binding
AETKGALD	no binding
YRGKDAWS	binds
SKAGDAWY	no binding
SKGKGAWY	binds

Variant	antigen binding call
YRGKGAGY	binds
YAGKTAWS	no binding
YRGKDAAY	binds
SEARSDAV	no binding
YRRRGSLY	binds
FRAGGSLY	binds
FRRRGSLY	binds
DRAGDDLY	no binding
YRKKGALY	binds
VAGTGDWV	no binding
DKREADGA	no binding
VEERDAGD	no binding
VTEGDAGA	no binding
SKTRAFVA	no binding
SREAAAVY	no binding
SRAGGSLY	binds
YRRRGALY	binds
SRGGGVGY	no binding
DAERDSGV	no binding
YRARDDVF	no binding
VRARGAWF	binds

Variant	antigen binding call
VRGGDDWF	no binding
YRTGDDVF	no binding
VRTEDDWF	no binding
YRARGAGF	binds
YRARGAWF	binds
YRARSDVF	binds
SEGADAVA chain 1 G106S	no binding
VETGNDGA	no binding
VRAGDDVF	no binding
YRARSAGF chain 1 G108D	no binding
VGTKGAGF	no binding
YRARSAGF	binds
VRARGAGF	binds
DEKKADWA	no binding
SEEGTDGV	no binding
YKTESYWY	no binding
YKGRGYSY	no binding
YKGRGYWY	binds
YRGRGSWY	binds
YRGRGYWY	binds
